“And” between values parts separate entries of the source, which are not always exact repeats. Equal entries are not always repeated. The campaign covered roughly 66,000 compounds. About 720 (1.1%) were called active. Rule as the data show it: active = normalised signal below about 0.5; inactive = the rest, inconclusive results apart. Shown is part of a subset that was picked to be rich in actives.

The target in the experiment is Chromobox protein homolog 7 (Homo sapiens) (UniProt O95931). As to the kind of experiment: blockers of CBX7 binding to H3K27me3 peptide – biochemical, AlphaScreen, primary screen (AID 1224903). As to conditions: AlphaScreen His6-CBX7 / biotin-H3K27me3 peptide binding, stronger effect = lower value; z-score: measured here: z-score of CBX7 signal.
Chain of Chromobox protein homolog 7 (Homo sapiens) (O95931 whole entry, looked up): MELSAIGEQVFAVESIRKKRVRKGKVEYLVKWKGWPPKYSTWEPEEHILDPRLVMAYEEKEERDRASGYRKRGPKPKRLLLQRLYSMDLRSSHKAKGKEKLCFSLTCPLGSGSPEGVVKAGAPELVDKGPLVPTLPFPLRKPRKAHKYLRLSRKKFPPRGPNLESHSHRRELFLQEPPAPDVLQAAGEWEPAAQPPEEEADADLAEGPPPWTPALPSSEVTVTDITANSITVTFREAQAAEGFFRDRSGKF
Turning to `O=C1C2C3C=CC(C4CC34)C2C(=O)N1Cc1cccnc1` (centres undefined), the normalised signal (fraction of DMSO) was 0.934 (inactive) and the z-score stood at -1.18.
For `COc1ccc(OC)c(NC(=O)CCc2c(C)nc3c(c(C)nn3-c3ccc(C)cc3)c2C)c1`, in that order: 0.992 (inactive) and -0.0612.
As to `COc1ccc2c(c1OC)C(=O)N(c1ccc(O)cc1)C2`, the normalised signal (fraction of DMSO) is 0.99 (inactive) and the z-score was -0.11.
On the same counts, the results for `O=C(Nc1ccc(-c2nc3ccccc3o2)c(O)c1)c1ncn[nH]1` are 0.308 (active) and -19.7.
On the same counts, the results for `Cc1sc2ncn(CC(=O)NCC(=O)NCCCN3CCOCC3)c(=O)c2c1C` are 1.08 (inactive) and 0.741.
For `Cc1ccc(C)c(CN2C(=O)CSc3ccc(C(=O)NCCCN4CCCCCC4)cc32)c1`, in that order: 0.98 (inactive) and -0.433.
On to `CC(=O)N1CCC(N(C(=O)Nc2ccc(Cl)cc2)C2CCCCCC2)CC1`, for which the normalised signal (fraction of DMSO) is 1.02 (inactive) and the z-score was 0.287.
On the same counts, the results for `COc1ccc(OC)c(S(=O)(=O)NCCc2c(C)[nH]c3ccc(C)cc23)c1` are 0.427 (active) and -0.571.
In the case of `CN(CCCNC(=O)c1cc(-c2ccncc2)nc2ccccc12)C1CCCCC1`, the normalised signal (fraction of DMSO) was 1.17 (inactive) and the z-score was 1.9.
Regarding `COc1cccc(CNc2ccc3c(c2)ncn3C)c1`, the normalised signal (fraction of DMSO) was 0.916 (inactive) and the z-score was -1.96.
On the same counts, the results for `COc1ccc(OC)c(Cc2nc3cc(C)c(C)cc3[nH]c2=O)c1` are 0.964 (inactive) and -1.09.
On the same counts, the results for `Cc1cccc(CCNC(=O)CCCNS(=O)(=O)c2ccc3c(c2)CCC(=O)N3)c1` are 1.06 (inactive) and 2.11.
In the case of `Cc1cc(=O)n2nc(N3CCCC(C(=O)N4CCCCC4)C3)sc2n1` (centres undefined), the normalised signal (fraction of DMSO) is 1.09 (inactive) and the z-score was 0.832.
With `CN(Cc1ccccc1)S(=O)(=O)c1ccc(C(=O)Nc2nnc(-c3ccccc3Cl)o2)cc1`, the normalised signal (fraction of DMSO) was 0.095 (active) and the z-score is -15.2.
On the same counts, the results for `COc1ccc(-c2cc(C(=O)NCCCn3ccnc3)no2)cc1` are 0.983 (inactive) and -0.364.
With `Cc1cc(C)nc(N=C(N)N2CCC(Cc3ccccc3)CC2)n1`, the normalised signal (fraction of DMSO) was 0.97 (inactive) and the z-score is -0.61.
On to `COc1ccccc1Nc1nc(-c2ccc(Br)cc2)cs1`, for which the normalised signal (fraction of DMSO) was 0.904 (inactive) and 0.953 (inactive); the z-score is -2.04 and -0.747.
`O=C(CSCc1cnn(-c2ccccc2)c1-n1cccc1)NC1CC1`: the normalised signal (fraction of DMSO) was 0.986 (inactive) and the z-score turned out to be -0.615.
For `CCCCNC(=O)c1cc(Nc2ccc(CC)cc2)nc2ccccc12`, the normalised signal (fraction of DMSO) is 0.991 (inactive) and the z-score was -0.251.
With `COc1ccc(CNC(=O)C2CCN(S(=O)(=O)c3c(C)noc3C)CC2)cc1`, the normalised signal (fraction of DMSO) is 1.02 (inactive) and the z-score is 0.788.
On the same counts, the results for `CC1CCCCC1NS(=O)(=O)c1ccc2c(c1)CCN2C(=O)C1CCC1` (centres undefined) are 0.937 (inactive) and -2.14.
For `Cc1ccc(OCC(=O)Nc2ccc(S(=O)(=O)Nc3nccs3)cc2)c(Br)c1`, in that order: 1 (inactive) and 0.0983.
For `Clc1ccc2nc(-c3ccsc3)c(NC(c3ccccc3)c3ccccc3)n2c1`, in that order: 1.04 (inactive) and 1.58.
`Cc1nc2sccn2c1-c1csc(Nc2ccc(S(N)(=O)=O)cc2)n1`: the normalised signal (fraction of DMSO) was 1.07 (inactive) and the z-score is 0.0851.
On the same counts, the results for `Cc1ccc(Cc2cnc(CN(C)C)c(O)c2)cc1` are 0.477 (active) and -6.92.
On the same counts, the results for `Cc1cccc(C)c1Nc1c(-c2ccccn2)nc2sccn12` are 0.5 (active) and -5.94.
On the same counts, the results for `COc1ccccc1NC(=O)c1c(NCc2cccs2)sc2c1CCCC2` are 0.467 (active) and -7.46.
Take `Cc1ccc(C(C)C)cc1OCC(O)Cn1cnc2ccccc21` (centres undefined): the normalised signal (fraction of DMSO) is 0.815 (inactive) and the z-score was -2.55.
On the same counts, the results for `CCc1ccc(C(=O)CC2(O)C(=O)N(CCc3ccccc3)c3ccc(Br)cc32)cc1` (centres undefined) are 0.626 (inactive) and -10.8.
For `Cc1cc(C)cc(NS(=O)(=O)c2cnc[nH]2)c1`, in that order: 1.01 (inactive) and 0.0588.
For `CC(=O)N1CCc2cc(S(=O)(=O)N(CCO)Cc3ccccc3)ccc21`, in that order: 1.17 (inactive) and 1.75.
For `COc1ccc(Cl)cc1C1CC(=O)Nc2cc3c(cc21)OCO3` (centres undefined), the normalised signal (fraction of DMSO) is 1.03 (inactive) and the z-score is 0.351.
In the case of `CC(C)c1ccc(C(=O)CC2(O)C(=O)N(Cc3ccccc3)c3ccc(Br)cc32)cc1` (centres undefined), the normalised signal (fraction of DMSO) is 0.876 (inactive) and the z-score stood at -1.19.
For `CCOC(=O)c1sc(NC(=O)c2ccc(OCC)cc2)nc1-c1ccccc1`, the normalised signal (fraction of DMSO) was 0.993 (inactive) and the z-score is -0.166.
On the same counts, the results for `O=C(Nc1ccc2c(c1)OCO2)c1cnc2ccccn2c1=O` are 0.987 (inactive) and -0.351.
For `CCOc1ccc(-c2nnc(Nc3ccc(C(N)=O)cc3)c3ccccc23)cc1`, in that order: 0.436 (active) and -2.64.
On the same counts, the results for `O=C(NCc1ccccc1)C1C2C=CC3(CN(Cc4ccccc4Cl)C(=O)C13)O2` (centres undefined) are 0.955 (inactive) and -2.13.
As to `CCC1CCCCN1S(=O)(=O)c1ccc(C(=O)Nc2nnc(COC)o2)cc1` (centres undefined), the normalised signal (fraction of DMSO) was 0.727 (inactive) and the z-score came out at -7.33.
On the same counts, the results for `c1ccc(SCCc2ccc3cc(-c4ccccc4)cn3c2)cc1` are 0.986 (inactive) and -0.335.
On the same counts, the results for `Cc1sc2ncnc(NCC3(c4ccccc4)CCCC3)c2c1C` are 1.08 (inactive) and 1.89.
As to `CCOc1ccc2nc(C)cc(Nc3ccc(OC)c(OC)c3)c2c1`, the normalised signal (fraction of DMSO) was 0.818 (inactive) and the z-score was -2.64.
On the same counts, the results for `CCCCN(C)S(=O)(=O)c1ccc(C(=O)Nc2nnc(C)o2)cc1` are 0.00344 (active) and -1.32.

For the origin of these results see PubChem BioAssay AID1224903 (Bradner/Qi Labs at DFCI, 2016).
